Sampled rows, rich in hits. Any-hit rate of the full collection: about 0.95%.
Sa ugtP lethal: growth inhibition of ugtP-null S. aureus, primary screen, RN4220 ugtP deletion, OD600; 16 h; growth inhibition, % (test concentration not listed); 0.54% of 330,000 active; AID 1259309, 2017; in the data active means growth inhibition above about 68%;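 further: plate controls were untreated wells for no effect and antibiotic for full effect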
PrPC TRFRET: inhibitors of human cell surface prion protein PrPC, primary screen, cell-based, TR-FRET | inhibition, % at 13.8 µM | TR-FRET read-out | 0.43% of 370,000 active | Major prion protein (Homo sapiens), P04156 | AID 720596, 2013; in the data active means inhibition above about 24%; further: 0% = median of the test wells and 100% = reference compound wells
RN4220 kill: growth inhibition of S. aureus RN4220, primary screen, OD600; 16 h; 0.33% of 330,000 active; AID 1259311, 2017; inhibition, % (test concentration not listed); in the data active means inhibition above about 85%;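 further: plate controls were untreated cells for no effect and reference antibiotic for full effect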
BJeLR viability: MLPCN primary cell-based screen for lethality selective to Ras in HRASV12 cells. 0.17% of 300,000 active. BJeLR (HRASV12) viability, CellTiter-Glo ATP luminescence, 48 h. AID 1554, 2009. inhibition, % (no concentration beside the values); in the data active means inhibition above about 50%
PrPC TRFRET cf: confirmation of inhibitors of cell surface human prion protein, confirmation, cell-based, TR-FRET. 65% of 1,500 active. cell surface PrPC level. inhibition, % at 13.8 µM. shares compounds with PrPC TRFRET; in the data active means inhibition above about 25%
LD9 tox: cytotoxicity in LD9 cells, cytotoxicity control for cell surface PrPc inhibitor project, cell-based, luminescence, high throughput; shares compounds with PrPC TRFRET; inhibition, % at 13.8 µM; 29% of 1,500 active; AID 743201, 2013; luminescence viability; in the data active means inhibition above about 9.5%
An asterisk follows results filed as active; / = not tested or not shown.

SMILES	Sa ugtP lethal	PrPC TRFRET	RN4220 kill	BJeLR viability	PrPC TRFRET cf	LD9 tox
Cn1c(N2CCC(C(N)=O)CC2)nc2c1c(=O)n(Cc1cccc(Br)c1)c(=O)n2C	7	42*	4	0	59*	-5
CNNC(=S)Nc1cccc(C(F)(F)F)c1	11	62*	5	0	-1	-6
CC(=NNC(=O)CC1C(=O)NN=C1C)c1ccco1 (configuration not stated)	1	/	1	/	/	/
O=C(NNc1ccccn1)C(c1ccccc1)c1ccccc1	3	-5	0	0	/	/
COc1ccccc1N(C(=O)c1ccncc1)c1nc(-c2ccc([N+](=O)[O-])cc2)cs1	0	26*	-8	0	38*	-3
O=C(CSc1ncnc2ccccc12)NCc1ccco1	-4	76*	5	3	77*	-1
COc1cccc(OC(=O)CSc2nnc(-c3ccccc3Br)o2)c1	-6	32*	5	9	38*	1
CCCC(=O)NC(c1ccccc1)c1ccc2cccnc2c1O (configuration not stated)	/	23	/	26	/	/
Cc1cc(NC(=O)CSc2ccccc2)no1	-11	4	-6	0	/	/
Cc1ccc(NC(=O)ON=Cc2ccc(N(C)C)cc2)cc1	8	/	-3	/	/	/
CCC(=O)N1CCN(c2ccc(NC(=O)c3ccc([N+](=O)[O-])o3)cc2Cl)CC1	91*	38*	99*	11	21	97*
Cc1cc(C(=O)OCC(=O)N2CC(=O)Nc3ccccc32)no1	-7	0	5	-6	/	/
CC(C)OC(=O)C(=CC=Cc1ccccc1)NC(=O)c1ccccc1	-9	/	16	/	/	/
COC(=O)c1cnn(-c2ccc(F)cc2F)c1C=NNC(=S)NC(C)(C)C	20	/	6	/	/	/
Cc1cnc(NC(=O)c2cc(S(=O)(=O)N(C)C)ccc2N2CCCC2)s1	-5	72*	-3	/	79*	-8
O=C(O)CSc1ncnc2sc3c(c12)CCCC3	19	30*	6	-3	53*	-10
COc1ccc(C(=O)c2[nH]c(N)c(C(=O)c3c[nH]c4ccccc34)c2-c2ccc(F)c(OC)c2)cc1	/	-5	/	/	/	/
CCCCCCCCCCCCCCCC[N+](C)(C)CC	100*	26*	100*	-5	36*	14*
S=c1nc[nH]c2c1[nH]c1ccc(Cl)cc12	8	43*	4	9	131*	7
CN(C)c1ccc(Nc2nc(N)c3ccccc3n2)cc1	/	14	/	33	/	/
COc1cccc2sc(Nc3nnc(-c4ccc(F)cc4)o3)nc12	11	27*	6	4	33*	-3
Cc1cc(NC(=O)CSc2nc(C(C)C)nc3ccccc23)no1	4	118*	6	-4	124*	-14
COc1ccc(-c2csc3ncnc(N4CCN(S(=O)(=O)c5ccc(C(C)=O)cc5)CC4)c23)cc1	0	-8	7	5	/	/
CO[C@H]1/C=C/O[C@@]2(C)Oc3c(C)c(O)c4c(O)c(c5c(c4c3C2=O)NC2(CCN(CC(C)C)CC2)N=5)=NC(=O)/C(C)=C\C=C\[C@H](C)[C@H](O)[C@@H](C)[C@@H](O)[C@@H](C)[C@H](OC(C)=O)[C@@H]1C	/	-20	/	/	/	/
Cc1ccccc1/C=C/C(=O)c1ccc([N+](=O)[O-])o1	/	-7	/	18	/	/
SMILES	Sa ugtP lethal	PrPC TRFRET	RN4220 kill	BJeLR viability	PrPC TRFRET cf	LD9 tox
CC(=O)N=c1sc2nc3ccccc3nc2n1N(C(C)=O)C(C)=O	9	28*	3	-6	37*	3
CCCCC(=O)NC(c1ccccc1Cl)c1ccc2cccnc2c1O (configuration not stated)	/	39*	/	6	32*	30*
Clc1ccc2c(c1)c1ccccc1n2CN1CCOCC1	6	-3	-26	0	/	/
COc1ccc(C(CC(=O)O)NC(=O)c2sc3ccccc3c2Cl)cc1 (configuration not stated)	1	34*	4	1	38*	-4
Cc1ccc2c(Cl)c(C(=O)NCc3cccnc3)sc2c1	-14	29*	4	-7	43*	-6
COc1ccc(/C=N/OCc2ccc(Br)cc2)c(OC)c1	/	2	/	1	/	/
CNC(=O)OCc1nc(SSC(C)(C)C)n(C)c1COC(=O)NC	/	50*	/	/	23	92*
Cc1c(C(=O)NCc2cccnc2)sc2nc(-c3ccccc3)cn12	-3	28*	4	-14	12	-6
CC1(c2ccccc2)CC(C)(C)N2C(=O)C(=O)c3cccc1c32 (configuration not stated)	/	3	/	-9	/	/
CC1=C(O)C(=O)C=C2C1=CC=C1C2(C)CCC2(C)C3CC(C)(C(=O)O)CCC3(C)CCC12C (configuration not stated)	/	62*	/	/	89*	98*
CC(=NNC(=O)c1cccs1)c1ccc(C(=O)O)s1	7	/	3	/	/	/
Brc1ccc2ncnc(NCc3ccccc3)c2c1	-16	48*	7	10	50*	12*
CCOc1ccccc1CNS(=O)(=O)c1ccc2[nH]c(=O)sc2c1	46	10	4	0	/	/
CC(=O)c1c(C)[nH]c(C(=O)CSc2nnc(N)s2)c1C	-11	30*	1	-4	30*	-2
CCCCOc1ccc(Br)cc1CSC(=N)N	-16	25*	2	8	4	21*
Cc1ccc(SC2=C[C@@]3(O)CC[C@@H](O)[C@@](Sc4ccc(C)cc4)(C2=O)[C@H]3O)cc1	/	27*	/	/	20	-9
O=C(NNC(=O)C(c1ccccc1)c1ccccc1)c1ccccn1	10	34*	5	20	23	43*
O=C(O)CCCC(=O)Nc1ccc(C(=O)NCc2cccnc2)cc1	0	-7	0	6	/	/
COc1ccc(CC2C(=O)NC(C)C(=O)N(C)C3Cc4ccc(cc4)Oc4cc(ccc4O)CC(C(=O)NC(C)C(=O)NC(C)C(=O)N2C)N(C)C3=O)cc1 (configuration not stated)	/	83*	/	/	90*	34*
CC(C)(O)C=CC(=O)[C@](C)(O)C1C(O)C[C@@]2(C)C3CC=C4C(C=C(OC5OC(CO)C(O)C(O)C5O)C(=O)C4(C)C)[C@]3(C)C(=O)C[C@]12C (some centres not stated)	-1	/	3	/	/	/
Nc1c(C(=O)NC2CCCC2)c2nc3ccccc3nc2n1N=Cc1cccnc1	8	/	15	/	/	/
Cc1ccc(C=NNC(=O)c2ccc3c(c2)OCCO3)s1	9	/	4	/	/	/
CCOc1ccc2[nH]cc(C(=O)NCc3ccccc3)c(=O)c2c1	-6	25*	9	1	18	6
COc1cc(/C=C2\SC(=O)NC2=O)ccc1Oc1ccc([N+](=O)[O-])cc1[N+](=O)[O-]	11	-17	-7	0	/	/
Cc1occc1C(=O)NN=Cc1ccc(N(C)C)cc1	4	/	2	/	/	/

Source: PubChem BioAssay
